Most compounds without a hit are left out; they make up all but 27% or so of the library.
sEH activator = activators of human soluble epoxide hydrolase. purified human sEH enzymatic activity, activator screen. AID 717. activation, % at 2 µM. 91,000 tested, 0.04% active. P34913; in the data active means activation above about 37%
Target sequence (P34913 whole entry, looked up): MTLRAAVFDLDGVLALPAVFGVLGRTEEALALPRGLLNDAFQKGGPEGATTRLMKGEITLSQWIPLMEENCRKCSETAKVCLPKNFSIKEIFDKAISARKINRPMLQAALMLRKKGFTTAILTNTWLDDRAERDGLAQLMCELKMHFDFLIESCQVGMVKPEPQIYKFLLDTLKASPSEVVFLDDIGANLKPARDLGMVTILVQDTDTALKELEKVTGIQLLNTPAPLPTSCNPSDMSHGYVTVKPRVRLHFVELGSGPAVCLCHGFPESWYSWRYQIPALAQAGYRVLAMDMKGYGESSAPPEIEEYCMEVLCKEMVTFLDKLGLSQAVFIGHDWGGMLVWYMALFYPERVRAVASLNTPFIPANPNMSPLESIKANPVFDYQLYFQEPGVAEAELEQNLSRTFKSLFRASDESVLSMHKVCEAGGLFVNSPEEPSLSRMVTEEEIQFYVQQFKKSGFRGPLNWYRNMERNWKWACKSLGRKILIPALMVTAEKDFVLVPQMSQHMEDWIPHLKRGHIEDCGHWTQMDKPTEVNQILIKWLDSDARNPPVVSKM
sEH inh = soluble epoxide hydrolase (human) inhibition | recombinant human sEH enzymatic activity assay | inhibition, % at 2 µM | 91,000 tested, 0.34% active | P34913; in the data active means inhibition above about 80%
CYP2C9 inh = human CYP2C9 inhibition | P11712 | CYP2C9 Supersomes, luciferin-H conversion, luminescence | inhibition, % at 5 µM | 96,000 tested, 20% active | AID 777;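 active means blocking of liver enzyme CYP2C9 beyond about 50% at 5 µM, limit read from the data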
CYP2C19 inh = inhibitors of human CYP2C19; P33261; AID 778; inhibition, % at 5 µM; 96,000 tested, 21% active; CYP2C19 Supersomes, luciferin-H EGE luminescence, 30 min;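 active means CYP2C19 inhibition above a set limit at 5 µM in the primary screen, cut at about 50% in these data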;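 further: plate controls were negative control wells for no effect and 2.5 mM tranylcypromine positive control for full effect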
CYP2C19 act = increases human CYP2C19 enzyme activity; recombinant CYP2C19, luciferin-H EGE luminescence; active compounds read high; 0 = fully inhibited enzyme, 1 = untreated enzyme; activation factor at 5 µM; P33261; 96,000 tested, under 10 active;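 active means activation factor of at least 2 at 5 µM in the primary screen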;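 further: 0 = wells with 2.5 mM tranylcypromine and 1 = vehicle-only wells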
CYP2C9 activ = activators of human CYP2C9 | P11712 | recombinant CYP2C9, luciferin-H conversion, luminescence; active compounds read high; factor 1 = untreated enzyme, 0 = blocked | activation factor at 5 µM | 96,000 tested, 1.4% active;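 active means activation factor of 2 or more for CYP2C9 at a 5 µM dose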;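 further: 0 = sulfaphenazole-blocked wells and 1 = vehicle-only wells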
An asterisk follows results filed as active.

For COC(=O)c1ccc(NS(=O)(=O)c2ccc3c(c2)oc(=O)n3C)cc1 the results were sEH activator 0, sEH inh 4, CYP2C9 inh 90*, CYP2C19 inh 89*, CYP2C19 act 0.1 and CYP2C9 activ 0.1.
For O=C(N/N=C/C=C/c1ccccc1)c1cnccn1 the results were sEH activator -7, sEH inh 8, CYP2C9 inh -8, CYP2C19 inh -2, CYP2C19 act 1 and CYP2C9 activ 1.1.
C=COC(=O)CSc1nc(-c2cccs2)ccc1C#N was read as CYP2C9 inh 15, CYP2C19 inh -3, CYP2C19 act 1 and CYP2C9 activ 0.9.
O=C(CSc1nnc2ccccn12)c1ccc(OC(F)F)cc1OC(F)F was read as CYP2C9 inh 27, CYP2C19 inh 76*, CYP2C19 act 0.2 and CYP2C9 activ 0.7.
For O=C1C(Cl)=C(NCCc2ccccc2)C(=O)N1CCc1ccccc1 the results were sEH activator 4, sEH inh -1, CYP2C9 inh 13, CYP2C19 inh -3, CYP2C19 act 1 and CYP2C9 activ 0.9.
`CC(C)C(NC(=O)c1ccco1)C(=O)NCC(c1ccco1)N(C)C` (stereo unspecified) gave sEH activator 6, sEH inh -7, CYP2C9 inh 6, CYP2C19 inh 1, CYP2C19 act 1 and CYP2C9 activ 0.9.
For O=C(N/N=C/c1ccc([N+](=O)[O-])o1)c1cc(-c2ccncc2)nc2ccccc12 the results were sEH activator 3, sEH inh -2, CYP2C9 inh 90*, CYP2C19 inh 53*, CYP2C19 act 0.5 and CYP2C9 activ 0.1.
`Cc1ccc(NC(=O)C2CCN(S(=O)(=O)c3c(C)[nH]c(=O)[nH]c3=O)CC2)cc1` gave sEH activator 2, sEH inh -5, CYP2C9 inh 5, CYP2C19 inh -2, CYP2C19 act 1 and CYP2C9 activ 1.
Screening CCOC(=O)C1=C(C)Nc2nc(SCC)[nH]c(=O)c2C1c1ccncc1 (stereo unspecified) returned sEH activator -4, sEH inh 4, CYP2C9 inh 64*, CYP2C19 inh 84*, CYP2C19 act 0.2 and CYP2C9 activ 0.4.
For CN(C1CCCCC1)S(=O)(=O)c1ccc(Cl)c(C(=O)O)c1 the results were CYP2C9 inh 7, CYP2C19 inh 5, CYP2C19 act 0.9 and CYP2C9 activ 0.9.
Screening COc1ccc(-c2nc(CCNC(=O)c3cccs3)cs2)cc1 returned sEH activator -25, sEH inh 24, CYP2C9 inh 76*, CYP2C19 inh 40, CYP2C19 act 0.6 and CYP2C9 activ 0.2.
Cc1cccnc1NC(=O)c1ccc2nc(N)sc2c1 was read as sEH activator 11, sEH inh -9, CYP2C9 inh 22, CYP2C19 inh 6, CYP2C19 act 0.9 and CYP2C9 activ 0.8.
For COCC(=O)Nc1ccc(C)c(Cl)c1 the results were sEH activator -6, sEH inh 4, CYP2C9 inh -11, CYP2C19 inh 23, CYP2C19 act 0.8 and CYP2C9 activ 1.1.
Screening Cc1cc(Cl)ccc1OCC(=O)Nc1nc(-c2cccs2)cs1 returned sEH activator -1, sEH inh 0, CYP2C9 inh 56*, CYP2C19 inh 21, CYP2C19 act 0.8 and CYP2C9 activ 0.4.
`Cc1cc(OCC(=O)Nn2cnnc2)ccc1Br` gave CYP2C9 inh 100*, CYP2C19 inh 100*, CYP2C19 act 0 and CYP2C9 activ 0.
Screening CCOc1cccc2sc(NC(=O)CC)nc12 returned sEH activator 17, sEH inh -17, CYP2C9 inh 75*, CYP2C19 inh 18, CYP2C19 act 0.8 and CYP2C9 activ 0.3.
Screening COc1ccccc1CC1(C)NC(=O)N(CC(=O)Nc2cc(C)on2)C1=O (stereo unspecified) returned sEH activator 2, sEH inh -3, CYP2C9 inh 28, CYP2C19 inh 4, CYP2C19 act 1 and CYP2C9 activ 0.7.
Screening Cc1ccc(S(=O)(=O)NC(=NCC(=O)O)c2ccc(F)cc2)cc1 returned sEH activator -1, sEH inh 1, CYP2C9 inh -5, CYP2C19 inh -15, CYP2C19 act 1.1 and CYP2C9 activ 1.
`CCn1c(CCNC(=O)c2cccs2)nnc1SCC(=O)c1ccc(OC)cc1` gave sEH activator 17 and sEH inh -15.
`COc1ccc(-c2nc3c(=O)n(C)c(=O)[nH]c3n2CCc2ccccc2)cc1` gave sEH activator -11, sEH inh 11, CYP2C9 inh 72*, CYP2C19 inh -4, CYP2C19 act 1 and CYP2C9 activ 0.3.
CCOC(=O)Cc1c(C)nc2c(C#N)c[nH]n2c1=O was read as sEH activator -3, sEH inh 3, CYP2C9 inh 3, CYP2C19 inh 25, CYP2C19 act 0.7 and CYP2C9 activ 1.
`CC(C)C12CCC(C(=O)O)C(C1)C(=O)O2` (stereo unspecified) gave sEH activator -13 and sEH inh 12.
Screening Cc1ccc(C(c2nnnn2Cc2cccs2)N2CCN(Cc3ccc4c(c3)OCO4)CC2)cc1 (stereo unspecified) returned CYP2C9 inh 40, CYP2C19 inh 62*, CYP2C19 act 0.4 and CYP2C9 activ 0.6.
O=C(COc1ccc(S(=O)(=O)N2CCCCC2)cc1)NCc1ccncc1 was read as sEH activator 5, sEH inh -8, CYP2C9 inh 92*, CYP2C19 inh 92*, CYP2C19 act 0.1 and CYP2C9 activ 0.1.
O=C(CSc1c2c(nc3cc(Cl)ccc13)CCCC2)NCc1ccco1 was read as sEH activator 6, sEH inh -4, CYP2C9 inh 88*, CYP2C19 inh 98*, CYP2C19 act 0 and CYP2C9 activ 0.1.
`O=C1/C(=C\Nc2ccc(Cl)cc2)CCN1c1ncccn1` gave sEH activator -7, sEH inh 9, CYP2C9 inh 45, CYP2C19 inh 20, CYP2C19 act 0.8 and CYP2C9 activ 0.6.
COc1ccc2[nH]cc(C(=O)N3CCCCC3)c(=O)c2c1 was read as sEH activator 6, sEH inh -3, CYP2C9 inh -14, CYP2C19 inh -8, CYP2C19 act 1.1 and CYP2C9 activ 1.1.
Screening Nc1nonc1-c1noc(CCCN2C(=O)c3ccccc3C2=O)n1 returned CYP2C9 inh 12, CYP2C19 inh 57*, CYP2C19 act 0.4 and CYP2C9 activ 0.9.
`CCOCCCNc1ncnc2c1[nH]c1ccccc12` gave sEH activator -6, sEH inh 6, CYP2C9 inh 39, CYP2C19 inh 60*, CYP2C19 act 0.4 and CYP2C9 activ 0.6.
Screening CCCC(=O)Nc1cc(C)c(NC(=O)c2ccccn2)cn1 returned CYP2C9 inh -3, CYP2C19 inh 54*, CYP2C19 act 0.5 and CYP2C9 activ 1.

High-throughput results (PubChem)
